Sampled rows, rich in hits. Any-hit rate of the full collection: about 1.7%.
GLP-1R agonist: agonists of human GLP-1 receptor; AID 624172; HEK293 GLP-1R CRE-luciferase, luminescence, 4-6 h; cells express a hypersensitive GLP-1R form; actives 0.007% (n = 380,000); Potency, µM (doses to about 45.6 µM), for the others: top-dose activation, hits mostly activators; P43220; note: % of control where 0% means no effect
Target sequence (P43220 whole entry, looked up): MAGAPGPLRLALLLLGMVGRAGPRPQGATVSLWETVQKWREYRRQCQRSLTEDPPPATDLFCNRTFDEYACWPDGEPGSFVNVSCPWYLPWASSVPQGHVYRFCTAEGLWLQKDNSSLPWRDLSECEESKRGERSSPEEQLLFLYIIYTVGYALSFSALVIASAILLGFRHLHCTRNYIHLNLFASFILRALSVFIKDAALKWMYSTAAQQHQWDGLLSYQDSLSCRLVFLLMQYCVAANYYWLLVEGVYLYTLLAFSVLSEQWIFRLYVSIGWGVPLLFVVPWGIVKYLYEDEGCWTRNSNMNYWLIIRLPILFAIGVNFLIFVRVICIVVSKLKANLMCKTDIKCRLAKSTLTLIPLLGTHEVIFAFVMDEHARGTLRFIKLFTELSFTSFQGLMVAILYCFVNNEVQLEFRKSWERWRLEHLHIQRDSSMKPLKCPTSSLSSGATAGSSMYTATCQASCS
GLP1R inv ag: GLP-1 receptor (human) inverse agonism | HEK293 GLP-1R CRE-luciferase, luminescence, 24 h; GLP-1R form is constitutively active | actives 1.6% (n = 410,000) | AID 624417 | Potency, µM (top dose mostly 38.3 µM), for the others: at the highest dose activity change, negative = inhibition, usual class: inhibitors; note: % is set by controls: 0 for no effect and ±100 for the full control effect; nearly all actives have a fitted effect of over 55% in size
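Stable HEK293 clone (constitutively active GLP-1R + cAMP-response luciferase); 200 cells/uL plated, 12 h pre-culture, compound 24 hr, 37 deg C/5% CO2; detection reagent 12 min RT; luminescence.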
HEK293 tox: cytotoxicity in counter-screen for GLP-1R inverse agonists. actives 0.13% (n = 410,000). HEK293 cAMP-luciferase reporter cells, luminescence, 24 h. Potency, µM (highest dose often 38.3 µM), for inactives: top-dose activity change, negative = inhibition, hits mostly inhibitors;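 note: loss of luciferase light is scored as toxicity; % is set by controls: 0 for no effect and ±100 for the full control effect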
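Step one: seed cells (200 cells/uL, DMEM with 10% Nu serum, 1% pen-strep). Step two: 12-hour incubation at 37 deg C. Step three: pin 23 nL compound, incubate 24 hr. Step four: add luciferase reagent, read luminescence 12 min later.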
The depositor's hits bear a star; ? = inconclusive; . = not tested or not shown. Calls come from the whole dose curve; as a rule, active = well fitted curve in the direction sought with a large enough effect; inconclusive = small, poorly fitted or top-dose-only effect, or another doubt; inactive = no such curve, though single readings can be large; an effect the other way counts as inactive or inconclusive. Potency is the fitted concentration of half-maximal effect.

SMILES	GLP-1R agonist	GLP1R inv ag	HEK293 tox
COc1ccccc1N1CCN(CC(C)N(C(=O)C2CCCCC2)c2ccccn2)CC1 (stereo not drawn)	3%	10µM*	-3%
CCN(CC)CCNC(=O)c1ccc(NC(C)=O)cc1	-5%	1%	9%
COc1cc(-c2cc(C(=O)NCc3ccco3)c3ccccc3n2)cc(OC)c1OC	5%	?	?
C[C@@H]1CCCN1[C@H]1CS(=O)(=O)N[C@@H]1COCc1ccccc1	-5%	17%	-2%
O=C(NCc1ccccc1)NC(=O)c1ccccc1F	0%	2%	?
CCN1C(N(C)CCc2cccs2)=N[C@@H](c2ccccc2)C(C(=O)OC)=C1C	0%	9%	?
CC1(C)Cc2cccc(C(=O)NC3CCN(Cc4ccccc4)CC3)c2O1	5%	10µM*	-28%
COc1ccc(NC(=O)NNC(=O)COc2ccc(Cl)cc2C)cc1OC	-22%	-11%	7%
COc1ccc(CCN2CC(C(=O)NC3CCOCC3)CCC2=O)cc1 (stereo not drawn)	-1%	9%	1%
Cc1ccc(NC(=S)NCc2ccc3[nH]c4c(c3c2)CCCC4)cc1	11%	13µM*	?
Cc1c(Cl)cccc1NC(=O)COC(=O)c1c2c(nc3ccccc13)CCN(Cc1ccccc1)C2	-6%	?	-9%
O=C(CN(Cc1ccc(Cl)c(Cl)c1)S(=O)(=O)c1ccccc1)N/N=C\c1ccc2c(c1)OCO2	-5%	2.2µM*	-19%
CC1=C(C(=O)Nc2ccccc2)C(CC(C)C)n2nc(SCc3ccccc3C)nc2N1 (stereo not drawn)	-2%	-15%	-8%
Cc1cc(CNC(=O)c2cc(COc3ccc(F)c(F)c3)on2)nn1C	1%	-16%	-4%
Cc1ccccc1-c1noc(-c2ccccc2OCC(=O)Nc2ccccc2[N+](=O)[O-])n1	.	3%	12%
CCn1cc(S(=O)(=O)NCCc2ccc(F)cc2)cn1	5%	22%	2%
CCOC(=O)c1ccc(NC(=O)C2(c3ccc(OC)cc3)CCCC2)cc1	2%	5µM*	-16%
[O-]/C(=C(\C(=S)Nc1ccc(SC(F)F)cc1)[n+]1ccccc1)c1cc(Cl)ccc1Cl	11%	6.3µM*	-11%
COc1cc(CN2CC(=O)N(c3ccc(C)c(Cl)c3)C2=S)cc(OC)c1OC	12%	8.9µM*	-19%
O=C(CC1N=C2c3ccccc3N=C(SCC(=O)Nc3ccccc3F)N2C1=O)NCc1ccc2c(c1)OCO2 (stereo not drawn)	.	0%	-14%
Cc1nn2c(=O)cc(COC(=O)c3ccc(NC(=O)COc4ccc(Cl)cc4)cc3)nc2s1	.	?	-22%
Cc1cc(C)n2nc(SCC(=O)N3CCC(C)CC3)nc2n1	-5%	27%	2%
CCC1=Nc2cc(C(=O)NCc3ccc(C)cc3)ccc2Sc2ccc(C)cc21	.	7.1µM*	-20%
Cc1ccccc1NC(=O)C1CCN(S(=O)(=O)c2ccccc2)CC1	.	8%	-10%
CC1(C2CCCC2)NC(=O)NC1=O (stereo not drawn)	3%	10%	18%
SMILES	GLP-1R agonist	GLP1R inv ag	HEK293 tox
O=C(Nc1ccc(Cl)cc1)Nc1cccc(C(=O)O)c1	-8%	1µM*	1%
CN(C)CCNC(=O)c1ccccc1-c1ccccc1	-2%	0%	-7%
CCOC(=O)C1(CCCc2ccccc2)CCN(Cc2cnc(C)s2)CC1	12%	?	-10%
CN(C)CCN(C(=O)c1ccc2ccccc2c1)c1nc2ccc(Br)cc2s1	-2%	5%	1%
O=C(Nc1cccc(Cl)c1)Nc1cccc(C(=O)O)c1	-4%	?	-6%
O=C(CCn1c(=O)c2cccn2c2cccnc21)NCc1cccc(Br)c1	.	11%	4%
CCOC(=O)c1cc(-c2ccccc2)n(-c2cccc(C(=O)Nc3ccc(F)c(F)c3)c2)c1C	.	?	-14%
COc1ccc(CC(=O)Nc2ccc3nc(N4CCCCC4)cc(C)c3c2)cc1	.	?	-17%
CCOc1ccc(NC(=O)CCNC(=O)Cn2cnc3ccccc3c2=O)cc1	7%	-24%	-8%
Cc1ccc(N2CCN(C(C(=O)Nc3c(C)cccc3C)c3cc4ccccc4o3)CC2)cc1 (stereo not drawn)	.	23%	7%
Cc1cc2c(cc1C)CSC(c1ccccc1OC(=O)C(C)C)SC2	1%	10µM*	-15%
Cc1ccc2ccc(C(Nc3ccccc3)c3ccc(Cl)cc3)c(O)c2n1 (stereo not drawn)	.	?	-8%
O=C(Nc1ccccc1Cl)NN1CCCCCC1	27%	2µM*	1%
Cc1nn(C(C)(C)C)c(OC(=O)c2ccc3c(c2)OCO3)c1S(=O)(=O)c1ccccc1	-6%	10µM*	-6%
CCC(C)(C)C1CCC2(CC1)NC(=O)N(CC(=O)N(C)Cc1ccc(OC(F)F)cc1)C2=O (stereo not drawn)	14%	1.4µM*	-11%
CCN(C(=O)Cn1nc(Cc2ccncc2)c2ccccc2c1=O)c1cccc(Cl)c1	.	2%	-3%
CCCCC(=O)NC(c1ccco1)c1c(O)ccc2ccccc12 (stereo not drawn)	-5%	8.9µM*	-7%
Cc1ccccc1CC1(CO)CCCN(Cc2ccn[nH]2)C1 (stereo not drawn)	6%	?	-3%
OCCNc1nc(Nc2ccccc2)nc2ccccc12	1%	7.1µM*	8%
COc1ccccc1NC(=O)CC1CCCC1	9%	11%	2%
O=C(O)CSc1cccc[n+]1[O-]	-12%	-5%	-2%
CCc1ccccc1OCC(=O)Nc1cccc(S(=O)(=O)N2CCCC2)c1	8%	11µM*	2%
Cc1ccccc1-n1c(C)cc(/C=C(\C#N)C(=O)NCC2CCCO2)c1C (stereo not drawn)	6%	?	-6%
COc1ccc(CN2CCN(Cc3nc4ccccc4s3)CC2CCO)c(C)c1C (stereo not drawn)	7%	7.9µM*	?
COc1ccccc1C1c2ccc3ccccc3c2Oc2ncn(CCCO)c(=N)c21 (stereo not drawn)	14%	?	?
SMILES	GLP-1R agonist	GLP1R inv ag	HEK293 tox
c1ccc2c(c1)CC(N1CCCCC1)c1ccccc1S2 (stereo not drawn)	-1%	-11%	5%
CCCc1nc2ccc(C)cn2c1Cc1ccccc1C(F)(F)F	-4%	-45%	-22%
CC(C)c1ccc(NC(=O)c2cc(S(=O)(=O)N3CCCCC3)cn2C)cc1	1%	-14%	7%
O=c1c2ccccc2oc2ccc(C#CC3(O)CCCCC3)cc12	-1%	7.1µM*	-27%
Cc1cc(F)ccc1NC(=O)CS(=O)(=O)c1cccc2nsnc12	.	-1%	2%
COC(=O)c1c(SC)nc2ccccc2c1OCc1ccc(C)cc1	.	?	6%
Cc1ccc(S(=O)(=O)N2CCOCC2)cc1NC(=O)CNC(C)c1ccccc1 (stereo not drawn)	-6%	-14%	-2%

Source: PubChem
